Data as given in PMC6925144, “A prospective compound screening contest identified broader inhibitors for Sirtuin 1” (Scientific Reports, 2019).
Whole data set: some 3,200 compounds, median “TSA(without NAD+) / Primary screening (TSA) / delta Tm (K)” near -0.07, cut for the highest 2% near 0.37. The full list was thinned out, with the highest values kept by preference.

Each molecule was assayed against NAD-dependent deacetylase Sirtuin 1 (human, UniProt Q96EB6) (assay: primary screen, delta tm). Details: 10 µM.
Sequence of NAD-dependent deacetylase Sirtuin 1 (Q96EB6 2-747 limits assumed): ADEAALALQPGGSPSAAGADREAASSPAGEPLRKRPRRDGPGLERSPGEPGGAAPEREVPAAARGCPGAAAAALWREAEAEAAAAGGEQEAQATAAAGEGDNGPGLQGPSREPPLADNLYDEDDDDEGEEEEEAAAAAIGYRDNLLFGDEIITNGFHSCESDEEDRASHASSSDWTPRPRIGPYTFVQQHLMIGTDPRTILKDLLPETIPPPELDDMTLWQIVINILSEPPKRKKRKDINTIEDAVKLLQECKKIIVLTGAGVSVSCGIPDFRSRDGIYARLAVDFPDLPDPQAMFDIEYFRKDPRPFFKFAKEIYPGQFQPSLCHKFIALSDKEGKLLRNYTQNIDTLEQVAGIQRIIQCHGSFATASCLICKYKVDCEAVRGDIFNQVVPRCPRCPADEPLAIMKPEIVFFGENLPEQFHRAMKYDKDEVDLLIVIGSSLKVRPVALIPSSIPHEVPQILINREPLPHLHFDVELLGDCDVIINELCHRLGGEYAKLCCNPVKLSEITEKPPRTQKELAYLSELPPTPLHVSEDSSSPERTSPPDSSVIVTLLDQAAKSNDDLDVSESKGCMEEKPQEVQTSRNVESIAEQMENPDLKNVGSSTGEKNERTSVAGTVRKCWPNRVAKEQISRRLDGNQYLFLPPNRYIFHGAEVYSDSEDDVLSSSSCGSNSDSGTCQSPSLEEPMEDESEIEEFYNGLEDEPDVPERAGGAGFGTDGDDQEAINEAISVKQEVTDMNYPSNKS
Design: single well (n = 1)
Protocol: A total of 3,192 compounds extracted from the proposed lists were first screened by thermal shift assay (TSA), which determined a melting temperature shift (ΔTm) of Sirtuin 1 upon the addition of a test compound at a concentration of 10 µM (n = 1) with primary hit criteria of ΔTm > 0.45 K or ΔTm < −1.5 K. Primary hits (48 compounds) were retested in the same assay at three concentrations (5, 10, 20 µM, n = 4) for hit confirmation and for dose-dependency check. Secondary hits (41 compounds) were checked their selectivity for Sirtuin 1 based on counterscreening on unrelated protein targets (bovine carbonic anhydrase (CA) and recombinant SH2 domain of hABL1 kinase (ABL1)) at three different concentrations (5, 10, 20 µM, n = 4), which yielded 38 hit compounds, hereafter referred to as TSA hits. The TSA screening above was conducted in the absence of NAD+.

Row | SMILES | TSA(without NAD+) / Primary screening (TSA) / delta Tm (K)
1 | CC(C)Oc1ccc(C(=O)C2=C(O)C(=O)N(CCCN3CCOCC3)C2c2ccncc2)cc1 (stereo not shown) | -0.07
2 | O=C(NCC1CCCO1)Nc1ccc(NC(=O)c2ccccn2)cc1 (stereo not shown) | 0.07
3 | CS(=O)(=O)c1ccc(NC(=O)c2ccccc2SCC(=O)NC23CC4CC(CC(C4)C2)C3)cc1 | -0.03
4 | COc1ccc(N(C)S(=O)(=O)c2cccc(C(=O)Nc3sc4c(c3C(N)=O)CCC(C)C4)c2)cc1 (stereo not shown) | 0.08
5 | COc1ccccc1NS(=O)(=O)c1ccc(NC(=O)CNC(=O)C23CC4CC(CC(C4)C2)C3)cc1 | 0.03
6 | Cc1nnc(CNC(=O)c2cc(-c3ccccc3)nc3c(C(N)=O)ncn23)s1 | -0.04
7 | CCCn1c(NC(=O)c2ccc3c(c2)CCC(=O)N3)nc2ccccc21 | 0.12
8 | COc1ccc(N(C)S(=O)(=O)c2cccc(C(=O)Nc3ccc4c(C)cc(=O)oc4c3)c2)cc1 | -0.13
9 | CCc1c(C)c(C#N)c2nc3ccccc3n2c1Cl | -0.08
10 | O=C(CC12CC3CC(CC(C3)C1)C2)NCC(=O)Nc1ccc(Sc2nc3ccccc3[nH]2)cc1 | 0.18
11 | COc1ccc(NC(C)c2ccc(S(C)=O)cc2)cn1 (stereo not shown) | -0.18
12 | O=C(NC1(C(=O)N2CCN(C(=O)c3cnccn3)CC2)CCOC1)OCc1ccccc1 (stereo not shown) | -0.12
13 | O=C1/C(=C/c2cnn(-c3ccccc3)c2)Oc2cc(O)ccc21 | 1.25
14 | CC1CCc2[nH]c3ccc(C(=O)OCC(=O)NC(=O)NC45CC6CC(CC(C6)C4)C5)cc3c2C1 (stereo not shown) | 0.27
15 | O=C1/C(=C/c2ccc(Br)cc2F)Cc2c(O)cccc21 | -0.03
16 | NC(=O)c1ncn(-c2ccncc2)c1N | -0.02
17 | COc1ccc(N(C)S(=O)(=O)c2cccc(C(=O)Nc3cccc(Br)c3)c2)cc1 | 0.38
18 | Oc1cccc2c1Cc1c-2nc2ccc(Cl)cc2c1-c1ccccc1Cl | 0.38
19 | Cc1ccc(N(C)S(=O)(=O)c2cccc(C(=O)Nc3ccc(Br)c(C)c3)c2)cc1 | 0.48
20 | Cc1ccc(N(C)S(=O)(=O)c2cccc(C(=O)NNC(=O)CC34CC5CC(CC(C5)C3)C4)c2)cc1 | 0.45
21 | Cc1ccc(N(C)S(=O)(=O)c2cccc(C(N)=O)c2)cc1 | -0.11
22 | COc1ccc(C(=O)NCCc2ccc(-c3csc(C)n3)s2)cc1 | 0.07

Row | SMILES | TSA(without NAD+) / Primary screening (TSA) / delta Tm (K)
23 | NC(=O)C1CCN(c2nc(CSc3ccccc3)nc3sc4c(c23)CCCC4)CC1 | 1.78
24 | CCOc1cc(N2CCOCC2)c(OCC)cc1NC(=O)C1=COCCO1 | -0.15
25 | Cc1noc(CN2CCN(c3ncnc4c3oc3ccccc34)CC2)n1 | -0.33
26 | c1nc(N2CCNCC2)c2sccc2n1 | -0.08
27 | Cc1ccc2c(CC(=O)Nc3ccccc3Cc3ccccc3)coc2c1 | 0.07
28 | COc1ccc(C(N)=O)cc1NC(=O)c1nc2nc(C)cc(C)n2n1 | -0.15
29 | Cc1ccc(N(C)S(=O)(=O)c2cccc(C(=O)N(C)Cc3ccccc3Cl)c2)cc1 | -0.24
30 | COc1ccc(C(=O)C2=C(O)C(=O)N(CCCN3CCOCC3)C2c2ccco2)cc1Cl (stereo not shown) | 0.02
31 | COc1cccc(NC(=S)Nc2cccc(S(=O)(=O)N(C)c3ccccc3)c2)c1 | -0.03
32 | Cc1nc(N2CCC(C(N)=O)CC2)c2c3c(sc2n1)CCCC3 | 0.56
33 | NC(=O)c1cccc(CN2CCCC2c2ccsc2)c1 (stereo not shown) | -0.08
34 | O=C1CCCCC(C(=O)Nc2ccc(-c3nc4ccccc4[nH]3)cc2)N1 (stereo not shown) | -0.03
35 | CC1CCc2[nH]c3ccc(C(=O)Nc4cccc(S(=O)(=O)N(C)c5ccccc5)c4)cc3c2C1 (stereo not shown) | 0.42
36 | O=C1/C(=C/c2cccc(Br)c2)Oc2cc(O)ccc21 | 0.19
37 | O=C1CCCN1c1cccc(NS(=O)(=O)c2cccc(F)c2)c1 | -0.02
38 | CC(=O)Nc1ccc(NC(=O)c2cccc(C(N)=O)c2)cc1C | -0.07
39 | Cc1sc2nc(CN3CCCC3)nc(N3CCC(C(N)=O)CC3)c2c1C | -0.12
40 | CN1CCCN(c2ccc(NC(=O)NCCCNC(=O)c3cccc(O)c3)cc2F)CC1 | 0.02
41 | COc1ccc(NC(=O)C2=COCCO2)cc1Cc1ccccc1 | 0.45
42 | N#CC(C(=O)c1ccc(NS(=O)(=O)c2ccccc2)cc1)c1nc(-c2ccccn2)cs1 (stereo not shown) | 0.46
43 | NC(=O)Cc1ccc(NC(=O)c2cc(Br)ccc2Cl)cc1 | -0.11
44 | CCS(=O)(=O)Nc1ccc(S(=O)(=O)Nc2nccs2)c(OC)c1 | -0.18

Row | SMILES | TSA(without NAD+) / Primary screening (TSA) / delta Tm (K)
45 | COc1ccccc1NC(=O)c1ccc(NC(=O)COC(=O)C23CC4CC(CC(C4)C2)C3)cc1 | 0.42
46 | NC(=O)Cn1cnc2c(cnn2-c2ccccc2)c1=O | -0.08
47 | Cc1ccc(C(=O)NNC(=O)c2cccc(S(=O)(=O)N(C)c3ccc(C)cc3)c2)cc1 | -0.14
48 | Cc1ccc(OCC(O)Cn2c(C(F)(F)F)ccc(C(N)=O)c2=O)cc1 (stereo not shown) | -0.13
49 | CCOC(=O)c1ccc(S(=O)(=O)N2CCC(C(=O)OCC(=O)NCC34CC5CC(CC(C5)C3)C4)CC2)cc1 | -0.13
50 | O=C1NC(=O)c2ccccc2/C1=C\NNC(=O)C12CC3CC(CC(C3)C1)C2 | 0.33
51 | Cc1ncc(CN2CCC(Nc3ccc4nnnn4n3)C(C)C2)s1 (stereo not shown) | 0.12
52 | CC1CN(S(=O)(=O)c2cccc(C(=O)OCC(=O)COC(=O)c3cccc(S(=O)(=O)N4CC(C)OC(C)C4)c3)c2)CC(C)O1 (stereo not shown) | -0.11
53 | CCC(NC(=O)c1ccc(C(N)=O)cc1)C(c1ccc(C)cc1)n1cncn1 (stereo not shown) | -0.21
54 | COc1cc(C(C)=O)ccc1COc1ccc(C(=O)OC(C)C(=O)NC23CC4CC(CC(C4)C2)C3)cc1OC (stereo not shown) | 0.05
55 | COc1ccc(N(C)S(=O)(=O)c2cccc(C(=O)Nc3ncc(C(N)=O)s3)c2)cc1 | 0.06
56 | NC(=S)c1ccc(C(=O)NCc2ccnc(OCC(F)(F)F)c2)cc1 | -0.18
57 | Cc1nc(N2CCC(C(N)=O)CC2)c2c3c(sc2n1)CCC3 | 0.07
58 | N#Cc1ccccc1Sc1ccccc1C(=O)Nc1ccc(-c2cn3cccnc3n2)cc1 | -0.14
59 | CN(c1ccccc1)S(=O)(=O)c1cccc(C(=O)Nc2ccccc2)c1 | 0.12
60 | CC1(C)C(=O)Nc2ccccc2N1C(=O)CNc1cccc2c1CCCC2 | -0.24
61 | Cc1nn(CC(=O)N2CCC(N3CCCC3C(N)=O)CC2)cc1-c1ccccc1 (stereo not shown) | -0.22
62 | COc1cc(NC(C)C(=O)Nc2ccc(C(N)=O)cc2)cc(OC)c1OC (stereo not shown) | -0.18
63 | Cc1ccc(N(C)S(=O)(=O)c2cccc(C(=O)NNC(=O)c3ccncc3)c2)cc1 | -0.08
64 | Cn1cc(C(=O)Nc2cccc(C3(C)NC(=O)NC3=O)c2)c2ccccc21 (stereo not shown) | -0.14
65 | CCOc1ccc(Oc2ccc(NC(=O)CNC(=O)CC34CC5CC(CC(C5)C3)C4)cc2)cc1 | 0.38
66 | CC(C)CCN1C(=O)c2ccc(C(=O)OCC(=O)NC(C)C34CC5CC(CC(C5)C3)C4)cc2C1=O (stereo not shown) | 0.48

Row | SMILES | TSA(without NAD+) / Primary screening (TSA) / delta Tm (K)
67 | Cc1ccc(NC(=O)c2cccc(S(=O)(=O)N(C)c3ccc(C)cc3)c2)cc1 | 0.45
68 | O=c1onc(-c2cnccn2)n1Cc1nc2cc([N+](=O)[O-])ccc2o1 | -0.12
69 | Cc1sc2nc(-c3cccs3)nc(N3CCC(C(N)=O)CC3)c2c1C | 0.58
70 | O=C(Nc1cccc(S(=O)(=O)N2CCOCC2)c1)c1cn(-c2ccccc2)nc1-c1ccccc1 | -0.02
71 | Cc1nc(N2CCN(c3cccc(C(F)(F)F)c3)CC2)c2c3c(sc2n1)CCC3 | 0.16
72 | COc1ccc(/C=N/c2ccc(C(=O)O)cc2)cc1Br | 0.07
73 | O=C(Nc1cccc(S(=O)(=O)N2CCOCC2)c1)c1cccc(S(=O)(=O)N2CCc3ccccc32)c1 | 0.37
74 | CN(CC(=O)Nc1cccc2ccccc12)C(=O)C1=COCCO1 | -0.23
75 | Cn1ncc2c(=O)n(CC(=O)N3CCCc4c(C(N)=O)cccc43)cnc21 | -0.18
76 | Cc1ccc(N(C)S(=O)(=O)c2cccc(C(=O)Nc3ccncc3)c2)cc1 | -0.18
77 | O=C(O)C1CC(=O)N(c2cccc(-c3nc(C4CC4)no3)c2)C1 (stereo not shown) | 0.03
78 | C=CCOc1cccc(C2C(C(=O)c3ccco3)=C(O)C(=O)N2CCCN2CCOCC2)c1 (stereo not shown) | -0.08
79 | Cc1sc2ncnc(N3CCC(C(=O)Nc4sc5c(c4C(N)=O)CCCC5)CC3)c2c1C | 0.16
80 | Oc1ccccc1/C=N/c1ccccc1O | -0.13
81 | CC1(C)CC1N (stereo not shown) | -0.22
82 | c1ccc(CN2CCCCCC2)c(CNc2ccc3nnnn3n2)c1 | -0.11
83 | CC(C)CC(=O)Nc1ccc(C(=O)COC(=O)CNC(=O)CC23CC4CC(CC(C4)C2)C3)cc1 | -0.04
84 | O=C(NCc1cccc(NC(=O)C2CC2)c1)c1ccc(C(=O)c2ccccc2)cc1 | -0.11
85 | O=C1NC(=S)N/C1=C\c1ccccc1OCc1ccc(C(=O)O)cc1 | 0.38
